In ChEMBL document CHEMBL1961873, “Compounds: GSK PKIS; Assays: Nanosyn kinase panel” (2012):

Columns and labels:
[1] = molecular target: Dual specificity protein kinase CLK3 (Homo sapiens) (UniProt P49761); conditions: at 1 µM;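 also: each value is the mean inhibition of CLK3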
[2] = molecular target: Dual specificity tyrosine-phosphorylation-regulated kinase 1A (Homo sapiens) (UniProt Q13627); conditions: at 0.1 µM
[3] = molecular target: Dual specificity tyrosine-phosphorylation-regulated kinase 1A (Homo sapiens) (UniProt Q13627); conditions: at 1 µM
[4] = molecular target: Dual specificity tyrosine-phosphorylation-regulated kinase 1B (Homo sapiens) (UniProt Q9Y463); conditions: at 0.1 µM
[5] = molecular target: Dual specificity tyrosine-phosphorylation-regulated kinase 1B (Homo sapiens) (UniProt Q9Y463); conditions: at 1 µM
[6] = molecular target: T1, Dual specificity tyrosine-phosphorylation-regulated kinase 2 (Homo sapiens) (UniProt Q92630); conditions: at 0.1 µM
T1 sequence (whole entry): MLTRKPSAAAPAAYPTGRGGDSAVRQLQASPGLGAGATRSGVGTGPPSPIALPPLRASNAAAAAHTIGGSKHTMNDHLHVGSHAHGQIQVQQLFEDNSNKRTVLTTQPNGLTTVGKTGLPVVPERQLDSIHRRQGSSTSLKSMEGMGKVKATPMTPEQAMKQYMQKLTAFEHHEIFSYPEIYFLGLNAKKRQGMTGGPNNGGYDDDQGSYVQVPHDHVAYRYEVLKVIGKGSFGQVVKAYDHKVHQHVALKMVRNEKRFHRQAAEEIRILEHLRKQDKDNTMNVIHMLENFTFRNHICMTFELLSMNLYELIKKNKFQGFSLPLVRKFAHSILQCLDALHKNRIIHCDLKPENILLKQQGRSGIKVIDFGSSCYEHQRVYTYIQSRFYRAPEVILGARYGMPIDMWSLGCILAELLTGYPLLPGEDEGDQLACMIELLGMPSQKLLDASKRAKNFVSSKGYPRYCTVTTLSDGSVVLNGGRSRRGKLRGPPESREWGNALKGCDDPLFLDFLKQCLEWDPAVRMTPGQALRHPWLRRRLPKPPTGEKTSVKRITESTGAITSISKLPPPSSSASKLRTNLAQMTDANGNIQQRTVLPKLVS

[7] = molecular target: T1, Dual specificity tyrosine-phosphorylation-regulated kinase 2 (Homo sapiens); conditions: at 1 µM
[8] = molecular target: Glycogen synthase kinase-3 alpha (Homo sapiens) (UniProt P49840); conditions: at 0.1 µM
[9] = molecular target: Glycogen synthase kinase-3 alpha (Homo sapiens) (UniProt P49840); conditions: at 1 µM
[10] = molecular target: Glycogen synthase kinase-3 beta (Homo sapiens) (UniProt P49841); conditions: at 0.1 µM;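 also: values are mean percent inhibition of GSK3B activity, from the GSK Published Kinase Inhibitor Set (PKIS) screening dataset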
Glycogen synthase kinase-3 beta (Homo sapiens), sequence (P49841 whole entry, looked up): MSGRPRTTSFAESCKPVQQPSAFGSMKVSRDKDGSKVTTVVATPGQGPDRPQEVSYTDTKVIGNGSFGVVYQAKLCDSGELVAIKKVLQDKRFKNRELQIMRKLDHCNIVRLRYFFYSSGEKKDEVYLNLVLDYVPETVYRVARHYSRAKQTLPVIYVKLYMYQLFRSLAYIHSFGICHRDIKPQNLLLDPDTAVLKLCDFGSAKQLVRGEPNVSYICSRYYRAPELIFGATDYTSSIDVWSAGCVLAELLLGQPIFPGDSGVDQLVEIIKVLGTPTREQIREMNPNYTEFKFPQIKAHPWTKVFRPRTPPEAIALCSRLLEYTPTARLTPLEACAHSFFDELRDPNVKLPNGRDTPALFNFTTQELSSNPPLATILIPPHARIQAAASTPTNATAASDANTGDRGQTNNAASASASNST

Dual specificity protein kinase CLK3 (Homo sapiens), sequence (P49761 whole entry, looked up): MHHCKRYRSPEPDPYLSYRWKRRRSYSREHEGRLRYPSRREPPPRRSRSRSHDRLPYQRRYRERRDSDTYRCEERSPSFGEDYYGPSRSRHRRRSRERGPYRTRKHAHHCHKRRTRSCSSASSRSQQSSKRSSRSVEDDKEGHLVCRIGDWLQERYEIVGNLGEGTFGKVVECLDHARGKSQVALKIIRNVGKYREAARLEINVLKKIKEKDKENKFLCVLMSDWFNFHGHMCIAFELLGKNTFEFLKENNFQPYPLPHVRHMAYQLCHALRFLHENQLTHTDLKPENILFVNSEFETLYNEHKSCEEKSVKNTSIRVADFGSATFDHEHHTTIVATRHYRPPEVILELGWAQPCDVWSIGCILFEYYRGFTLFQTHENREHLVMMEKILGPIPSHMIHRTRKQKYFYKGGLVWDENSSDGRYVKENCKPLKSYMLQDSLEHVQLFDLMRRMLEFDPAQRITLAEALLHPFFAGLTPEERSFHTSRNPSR
Glycogen synthase kinase-3 alpha (Homo sapiens), sequence (P49840 2-483 limits assumed): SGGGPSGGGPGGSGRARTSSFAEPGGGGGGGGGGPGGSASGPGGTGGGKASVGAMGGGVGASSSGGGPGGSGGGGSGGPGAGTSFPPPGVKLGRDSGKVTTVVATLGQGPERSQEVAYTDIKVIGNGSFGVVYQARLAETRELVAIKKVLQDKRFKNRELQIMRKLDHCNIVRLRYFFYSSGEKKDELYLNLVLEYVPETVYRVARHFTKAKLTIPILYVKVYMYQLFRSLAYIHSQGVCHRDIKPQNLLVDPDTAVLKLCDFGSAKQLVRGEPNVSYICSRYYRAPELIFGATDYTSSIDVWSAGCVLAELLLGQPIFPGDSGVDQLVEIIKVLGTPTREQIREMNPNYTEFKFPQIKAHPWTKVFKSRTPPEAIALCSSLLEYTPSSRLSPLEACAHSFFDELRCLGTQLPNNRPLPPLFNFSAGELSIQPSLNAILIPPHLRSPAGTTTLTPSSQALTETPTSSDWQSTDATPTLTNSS
Dual specificity tyrosine-phosphorylation-regulated kinase 1B (Homo sapiens), sequence (Q9Y463 whole entry, looked up): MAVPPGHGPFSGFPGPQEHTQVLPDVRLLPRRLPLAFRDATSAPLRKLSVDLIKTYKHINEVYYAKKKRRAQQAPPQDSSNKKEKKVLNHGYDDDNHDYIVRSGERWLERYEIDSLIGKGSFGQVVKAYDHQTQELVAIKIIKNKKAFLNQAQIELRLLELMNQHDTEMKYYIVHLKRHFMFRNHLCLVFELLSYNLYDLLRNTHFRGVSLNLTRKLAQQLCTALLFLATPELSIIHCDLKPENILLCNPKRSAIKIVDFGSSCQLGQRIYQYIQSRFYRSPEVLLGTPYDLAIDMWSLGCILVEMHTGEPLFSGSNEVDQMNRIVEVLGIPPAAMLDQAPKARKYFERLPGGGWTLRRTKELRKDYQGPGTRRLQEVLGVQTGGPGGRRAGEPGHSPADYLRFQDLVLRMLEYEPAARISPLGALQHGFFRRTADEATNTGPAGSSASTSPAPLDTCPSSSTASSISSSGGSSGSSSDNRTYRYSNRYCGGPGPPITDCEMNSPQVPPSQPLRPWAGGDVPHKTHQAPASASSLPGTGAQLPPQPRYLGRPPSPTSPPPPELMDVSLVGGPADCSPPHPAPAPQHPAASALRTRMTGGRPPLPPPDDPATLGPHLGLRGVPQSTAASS

Row | SMILES | inhibition [1] [%] | inhibition [2] [%] | inhibition [3] [%] | inhibition [4] [%] | inhibition [5] [%] | inhibition [6] [%] | inhibition [7] [%] | inhibition [8] [%] | inhibition [9] [%] | inhibition [10] [%]
1 | O=C(Nc1n[nH]c2cc(-c3cc(F)ccc3F)ccc12)C1CC1 | 1.26 | 2.37 | 4.39 | -0.4 | -0.93 | 2.2 | 3.59 | 7.07 | 30.4 | 
2 | CN(C)c1ccc2c(c1)/C(=C/Nc1ccc(S(N)(=O)=O)cc1)C(=O)N2 | 3.39 | 7.43 | 33.4 | 4.54 | 24.5 | 1.54 | 4.74 | 8.28 | 21.6 | 6.03
3 | O=C(Nc1n[nH]c2cc(-c3ccccc3)ccc12)C1CC1 | 2.33 | 5.04 | 6.14 | 1.94 | 3.5 | 2.82 | 4.68 | 6.53 | 32.7 | 
4 | COc1cc(N2CCN(C(C)C)CC2)ccc1Nc1nc(Nc2ccc(F)cc2C(=O)NC[C@@H](O)CO)c2cc[nH]c2n1 | 4.1 | 0.93 | 12.7 | -2.96 | 12 | 3.04 | 5.79 | -1.27 | 0.1 | -0.78
5 | O=C(Nc1n[nH]c2nc(-c3ccco3)ccc12)C1CC1 | 0.48 | -0.57 | 1.05 | -0.1 | 1.34 | 1.49 | 1.64 | 11.5 | 48.9 | 
6 | O=C(Nc1n[nH]c2nc(-c3ccc(O)cc3)c(Br)cc12)C1CC1 | 8.39 | 17.6 | 55.5 | 33.2 | 71.7 | 12.4 | 53.3 | 82.8 | 85.7 | 
7 | COC(=O)Nc1nc2ccc(Sc3ccc(NC(=O)Nc4cc(C(F)(F)F)ccc4F)cc3)cc2[nH]1 | 2.87 | 0.92 | 1.72 | 1.9 | 3.2 | 0.2 | 0.89 | 0.12 | 0.68 | 2.16
8 | COc1cc2ncn(-c3cc(OCc4ccccc4C(F)(F)F)c(C(C)=O)s3)c2cc1OC | 1.08 | 1.88 | 2.83 | -0.72 | 0.32 | 1.35 | 1.43 | 1.6 | 3.73 | 1.43
9 | COc1ccc(-c2ccc3c(NC(=O)C4CC4)n[nH]c3n2)cc1 | 2.15 | 0.91 | 1.49 | -0.93 | 0.04 | 1.19 | 2.63 | 3.01 | 8.2 | 
10 | C[C@@H](Oc1cc(-n2cnc3ccc(OC4CCN(C)CC4)cc32)sc1C(N)=O)c1ccccc1Cl | -2.38 | -0.72 | 0.72 | -4.55 | -3.42 | 2.47 | 7.45 | -1.18 | -0.34 | -1.76
11 | CS(=O)(=O)CCNCc1cc(-c2cc3c(Nc4ccc(OCc5cccc(F)c5)c(Cl)c4)ncnc3s2)cs1 | 0.02 | 2.31 | 3.13 | -1.81 | -0.61 | 3.75 | 8.37 | 2.31 | 2.97 | 1.53
12 | NC(=O)c1ccc(Oc2nccc(-c3c(-c4ccc(F)cc4)ncn3C3CCNCC3)n2)cc1 | 1.67 | 3.41 | 5.23 | 0.33 | -0.41 | 4.43 | 9.4 | 2.18 | 3.39 | 2.57
13 | CCC(=O)Nc1ccc(C)c(-c2ccc(C(=O)NCC3CC3)cc2)c1 | -0.21 | 1.98 | 3.18 | -0.71 | 0.18 | 3.11 | 2.91 | 1.84 | 3.42 | 0.54
14 | NC(=O)c1cc(-c2ccncc2)cc(-c2ccccc2)c1N | 2.34 | 6.65 | 29.2 | 3.05 | 17.9 | 3.61 | 4.25 | 3.97 | 12.7 | 2.53
15 | CCS(=O)(=O)c1ccc(OC)c(Nc2ncc(-c3cccc(-c4ccccc4F)c3)o2)c1 | 13.9 | 3.84 | 26 | 3.9 | 18.5 | 1.46 | 10.3 | 2.37 | 9.24 | 1.65
16 | FC(F)(F)c1cccc(Nc2nccc(-c3cnn4nc(-c5ccccc5)ccc34)n2)c1 | 6.92 | 1.59 | 8.11 | 0.33 | 8.12 | 1.14 | 0.09 | 23.5 | 67.8 | 
17 | Cc1ccc(C(=O)NC(C)C)cc1-c1ccc(C(=O)NCC2CC2)cc1 | 0.67 | 1.18 | 2.28 | 3.39 | 3.96 | -2.49 | -3.21 | 1.52 | 3.31 | 1.46

Row | SMILES | inhibition [1] [%] | inhibition [2] [%] | inhibition [3] [%] | inhibition [4] [%] | inhibition [5] [%] | inhibition [6] [%] | inhibition [7] [%] | inhibition [8] [%] | inhibition [9] [%] | inhibition [10] [%]
18 | Fc1ccc(-c2nc3n(c2-c2ccncc2)CCS3)cc1 | -2.32 | 0.54 | 0.87 | -3.06 | -3.89 | 2.91 | 2.31 | -0.87 | 3.8 | -1.43
19 | NC(=O)c1cc(-c2ccc(F)cc2)cc(-c2ccncc2)c1N | 0.95 | 1.07 | 3.02 | -0.78 | -1.19 | 3.58 | 5.04 | 1.24 | 1.03 | 0.05
20 | COc1ccc2cc(-c3c(-c4ccncc4)nc(-c4ccc(S(C)(=O)=O)cc4C)n3C)ccc2c1 | 2.06 | 2.19 | 7.68 | 0.76 | 2.36 | 3.55 | 4.35 | 2.9 | 6.04 | 2.27
21 | CCc1cccc(CC)c1/C=C/c1cncc(C(=O)NC)c1 | 1.66 | 1.88 | 5.03 | 1.08 | 3.49 | 2.13 | 2.5 | 2.14 | 6.98 | 2.21
22 | CCN(CC)Cc1ccc(Nc2nccc(-c3cnn4ncccc34)n2)cc1 | 5.2 | 40 | 88 | 43.6 | 69.2 | 5.06 | 25.7 | 24.4 | 65.8 | 18
23 | COc1ccc2ncn(-c3cc(O[C@H](C)c4ccccc4Cl)c(C(N)=O)s3)c2c1 | -2.47 | -1.4 | 0.78 | -5.09 | -1.96 | 2.27 | 2.75 | -1.42 | 1.7 | -1.37
24 | CNC(=O)c1cncc(/C=C/c2c(C)cccc2C)c1 | -2.04 | -1.29 | 2.27 | 0.49 | 1.89 | -0.14 | -0.61 | -2.93 | -0.82 | -1.93
25 | O=C1Nc2ccccc2/C1=C/Nc1ccc(-n2cncn2)cc1 | 1.52 | 6.54 | 14.3 | 3.43 | 11.6 | 3.46 | 6.8 | 17.3 | 28.2 | 15.3
26 | NS(=O)(=O)c1ccc(Nc2cc(-c3ccc(O)c(F)c3)n[nH]2)cc1 | 2.65 | 1.28 | 4.89 | 2.64 | 5.44 | -2.19 | 3.75 | 1.79 | 23.5 | 4.44
27 | COc1ccc(C2=C(N3CCc4ccccc43)C(=O)NC2=O)cc1 | 4.16 | 4.7 | 13 | 1.97 | 8.53 | 3.77 | 5.13 | 11.5 | 42.9 | 
28 | Cc1nnc(-c2ccc(C)c(-c3ccc(C(=O)NCc4ccc(Cl)cc4)cc3)c2)o1 | -1.79 | 0.32 | 0.5 | -2.54 | -4.08 | 2.1 | 3.03 | 0.36 | 9.75 | -0.31
29 | Fc1ccc(-c2c(-c3ccncc3)nc3n2CCS3)cc1 | -1.56 | -1.74 | 0.34 | -4.54 | -2.54 | 1.26 | 1.86 | -2.59 | 1.28 | -2.25
30 | CCS(=O)(=O)c1ccc(OC)c(Nc2ncc(-c3ccccc3Cl)o2)c1 | 8.78 | 0.71 | 5.06 | 1.56 | 5.7 | 1.98 | 11.8 | 0.38 | 1.64 | 1.56
31 | COc1cc2ncn(-c3cc(OCCc4ccccc4)c(C(N)=O)s3)c2cc1OC | 3.27 | 3.14 | 3.09 | 1.95 | 1.81 | -0.08 | 4.14 | 0.82 | 3.18 | 0.44
32 | COc1cc(Nc2ncc(-c3ccccc3)o2)cc(OC)c1OC | 0.88 | 1.8 | 6.39 | 1.65 | 3.72 | -2.15 | -1.69 | 5.71 | 34.4 | 5.44
33 | O=C1NC(=O)C(c2cccc(Cl)c2)=C1Nc1ccc(Cl)c(C(=O)O)c1 | 2.4 | 1.22 | 5.02 | -0.3 | 1.57 | 1.93 | 2.84 | 32.8 | 77.5 | 
34 | NCc1ccc(-n2c(-c3nonc3N)nc3cnccc32)cc1 | 3.13 | 8.53 | 37.5 | 5.66 | 36.4 | 3.41 | 4.54 | 25.6 | 67 | 18.1
